# Among all 220,000 compounds or so, about 10 (0.005%) were called active. No stated cut-off is given here; in the data, active means maximum fold increase above about 1.5; inconclusive means no clear call, values can overlap the other calls; inactive means below that; tested in PC3 cells. The list is a sample of the results.
# Assay: compounds boosting herpes simplex virus growth – fold increase, host cell viability (AID 1956)
# Settings: HSV replication augmentation in cells; fold increase: measured here: primary screen fold increase 10 uM, at 10 µM, stronger effect = higher value; maximum fold increase: at 0.098 µM, stronger effect = higher value; viability: measured here: host cell viability series, at 25 µM, stronger effect = lower value
SMILES,fold increase,outcome
Cc1nc(Cl)c(C#N)c2c1CCCC2,0.96,inactive
O=c1[nH]snc1-c1c(Cl)cccc1Cl,0.9,inactive
C[C@@H](NC(=O)OC(C)(C)C)c1nnc(S(=O)(=O)Cc2ccccc2)o1,0.98,inactive
OCC[C@H]1C[C@H](O)[C@@H](O)[C@]2(CCCCO2)O1,0.79,inactive
CCCCCCCCCCCCN1[C@@H](CC(C)=O)c2cc(F)cc(F)c2S1(=O)=O,0.93,inactive
COc1ccc(CN2[C@@H](CC(=O)O)c3cc(F)ccc3S2(=O)=O)cc1,0.82,inactive
C=CCC(Nc1ccccc1)c1cccc(OC)c1OC (centres undefined),0.99,inactive
COc1ccc(CNC(=O)C2(CC3CC(c4ccccc4)=NO3)CCN(C(=O)c3cccc(O)c3)CC2)cc1 (centres undefined),0.88,inactive
CC1CCN(Cc2nc(-c3ccc(Cl)cc3)no2)CC1,0.99,inactive
NC(=O)NC(=O)CSc1nc2cc([N+](=O)[O-])ccc2n1-c1cccc(C(F)(F)F)c1,0.9,inactive
COc1ccc(N2C(=O)C3C(C2=O)C(C(=O)c2ccccc2)N2CCCC32)cc1 (centres undefined),1.02,inactive
Cc1ccccc1NC(=O)Nc1ccccc1N1CCCCC1,0.85,inactive
CCCC[C@@H]1CN=C(N)N1CCc1cccc(F)c1,0.84,inactive
C/C=C(/C)C(=O)O[C@@H]1c2cc3c(c4c2[C@@]2(CO4)C(=O)C(OC)=C(OC)C=C2C[C@@H](C)[C@H]1C)OCO3,0.75,inactive
CC1Cc2ccccc2N1CC(=O)Nc1ccc(S(N)(=O)=O)cc1 (centres undefined),1.03,inactive
O=C(Nc1nnc(COc2ccccc2)s1)Nc1ccccc1F,0.9,inactive
COc1ccc(COCCN2CCN(S(=O)(=O)c3ccccc3)CCC2=O)cc1,0.895,inactive
N/C(=N\OC(=O)CCn1cccc(C(F)(F)F)c1=O)c1ccc(OC(F)(F)F)cc1,0.99,inactive
C=CC(COCc1ccccc1)N(Cc1ccccc1)S(=O)(=O)c1ccccc1Br (centres undefined),1.29,inactive
Cc1cc(C(=O)NNS(=O)(=O)c2ccccc2C(F)(F)F)nn1C(C)(C)C,1,inactive
CC1(C)S[C@@H]2[C@H](N=CN3CCCCCC3)C(=O)N2[C@H]1C(=O)O,0.85,inactive
CN(C)N=Nc1ccc2nc[nH]c2c1,1.29,inactive

SMILES,fold increase,outcome
O=C(O)C1CCN(c2ccc([N+](=O)[O-])cc2[N+](=O)[O-])CC1,0.9,inactive
CCOC(=O)c1ccc(NC(=O)c2nc[nH]c2C(=O)NCc2ccccc2)cc1,0.92,inactive
CC(C)(C)Oc1ccccc1Nc1nc(NCCO)nc(N2CCCC2)n1,0.69,inactive
CCOC(=O)C1Nc2ccc(C(F)(F)F)cc2C2C=CCC12 (centres undefined),0.82,inactive
O=[N+]([O-])c1ccc(N/N=C/c2ccccc2)cc1,1.08,inactive
O=c1c2c3c(sc2n(CCN2CCCC2)c(=O)n1Cc1ccccc1)CCCCC3,0.84,inactive
Cc1ccc(NC(=O)/C(=C/c2ccc([N+](=O)[O-])cc2)NC(=O)c2ccccc2)cc1,0.83,inactive
COc1ccc2[nH]c(=S)cc(C)c2c1,1.08,inactive
CCOC(=O)C1CCN(c2c(Nc3cc(C)cc(C)c3)c(=O)c2=O)CC1,0.95,inactive
CC(NC(=S)Nc1ccccc1)C(c1cccs1)N1CCOCC1 (centres undefined),1,inactive
Cc1nc(-c2ccc(Cl)cc2)sc1C1(C)CC(c2ccc(Br)cc2)=NO1 (centres undefined),0.87,inactive
CCOC(=O)/C=C/c1ccc(C(F)(F)F)cc1S(=O)(=O)NC(C)(C)C,0.67,inactive
CC(C)n1c(=S)[nH]c2cc(C(F)(F)F)ccc21,1.02,inactive
COc1cccc(Nc2nnc(SCC(=O)N3CC(=O)Nc4ccccc43)s2)c1,1,inactive
CCc1nnc(SCc2cccc(F)c2)nc1CC,1.19,inactive
CC1(C)CC[C@]2(C(=O)O)CC[C@]3(C)C(=CCC4[C@@]5(C)CC[C@H](O)C(C)(C)C5[C@H](O)C[C@]43C)[C@@H]2C1 (some centres undefined),0.82,inactive
COC(C[C@@H](O)C[C@@H](O)[C@H](C)OCc1ccccc1)OC,1.01,inactive
COC(=O)c1cc(=O)n(-c2c(Cl)cc(C(F)(F)F)cc2Cl)[nH]1,0.98,inactive
S=c1[nH]nc(-c2cc(-c3ccccc3)n[nH]2)n1/N=C/c1c2ccccc2cc2ccccc12,0.83,inactive
Cc1cc(C)nc(NC(=O)/C=C/c2ccc(Cl)cc2)n1,0.99,inactive
S=C(NNC(=S)NC1CC2C=CC1C2)NC1CC2C=CC1C2 (centres undefined),0.93,inactive
CCCCN1C(N)=NC[C@@H]1CC1CCCCC1,0.8,inactive

SMILES,fold increase,outcome
C=CCC1(C(=O)N(C)Cc2ccccc2)CCN(C(=O)OC(C)(C)C)CC1,0.96,inactive
NC(=O)C1=C[C@@H](c2csc3ccccc23)C[C@@H](OCc2ccc(CO)cc2)O1,0.78,inactive
COC(C[C@H](O)CC(=O)[C@@H](C)OCc1ccccc1)OC,0.76,inactive
CCCOc1ccc(Cl)cc1Nc1nc(NCCO)nc(N2CCCC2)n1,0.59,inactive
CC1(c2nnc(-c3ccncc3)o2)CC(c2cccnc2)=NO1 (centres undefined),0.69,inactive
Cc1cc(Cl)ccc1NNC(=O)c1snnc1C,1.06,inactive
CCC1(CC)C(=O)C2=C3C1[C@H](C(=O)OC)C=C(C(=O)OC)C[C@H]3[C@H]1C(=O)N(Cc3ccccc3)C(=O)[C@H]1[C@H]2C (some centres undefined),0.96,inactive
CCC(C)N1C(=S)SC(C)(C)C1N(O)C(=O)NC1CCCCC1 (centres undefined),0.99,inactive
NC(=O)CC(NC(=O)Cc1cccc2ccccc12)c1ccc(NCc2cc(F)ccc2F)c([N+](=O)[O-])c1 (centres undefined),0.77,inactive
CC1(C)C=Cc2c(ccc3c2OC[C@@H](c2ccc(O)cc2O)C3)O1,0.67,inactive
Nc1nc(O)c(CC(=O)O)s1,1.21,inactive
Clc1ccc2nc(-c3ccccc3)nc(C(Cl)Cl)c2c1,0.64,inactive
CCCCN1C(N)=NC[C@@H]1Cc1ccccc1,0.87,inactive
Cc1nnc(SC(C(=O)c2ccccc2)c2ccccc2)[nH]c1=O (centres undefined),0.88,inactive
CN1CCc2nc(SC(C(=O)O)c3ccccc3)c(C#N)c(-c3cccs3)c2C1 (centres undefined),0.99,inactive
C/C(=N\Nc1cccc(C(=O)O)c1)c1ccc2c(c1)Nc1ccccc1S2,1.22,inactive
O=C(NCc1ccccc1)c1onc(CSc2ccncc2)c1C(=O)NCc1ccccc1,0.71,inactive
O=C(N/N=C\c1cc(Br)c(Br)o1)C1COc2ccccc2O1 (centres undefined),1.28,inactive
CC(C)c1cc(CN2CCOCC2)cc(C(C)C)c1O,1.06,inactive
CC(C)=CCc1c(O)c(CC=C(C)C)c2occ(-c3ccc(O)cc3)c(=O)c2c1O,0.74,inactive
CN(C)CCCN(Cc1cc2cc3c(cc2[nH]c1=O)OCCO3)C(=O)NC1CCCCC1,0.89,inactive
C/C(CC(C)C)=N\Oc1nc(C)cc(C)n1,0.9,inactive

SMILES,fold increase,outcome
COc1ccc(Nc2cc(=O)n(-c3ccccc3)c3c2c(=O)n(C)c(=O)n3C)cc1,1.09,inactive
NC(=O)C1=C[C@@H](c2ccc3c(c2)OCO3)C[C@@H](OCCCCO)O1,0.58,inactive
O=C(NCC1CC1)c1onc(CSc2ccccc2)c1C(=O)NCC1CC1,1.02,inactive
Cc1ccc(S(=O)(=O)N2CCN(C(=O)COC(=O)c3c(C)noc3C)CC2)c(C)c1,0.83,inactive
COc1ccc(CN2CC[C@H]3C=CC[C@@H](C(=O)N4CCOCC4)[C@H]3C2=O)cc1OC,0.78,inactive
Brc1ccc(-c2n(-c3ccccn3)c3ccccc3[n+]2-c2ccccn2)cc1,1.03,inactive
Cc1[nH]n(C)c(=O)c1N=Nc1ccc(S(C)(=O)=O)cc1,1.01,inactive
O=C(CC(c1ccccc1)c1cc(Cl)ccc1O)NCCN1CCOCC1 (centres undefined),0.85,inactive
COC(=O)c1c(-c2ccsc2)oc2ccc(-c3cc(OC)c(OC)c(OC)c3)cc12,1.05,inactive
Cc1cccc(NC(=O)c2ccc([N+](=O)[O-])o2)c1,0.66,inactive
C=CC1C(OC2OC(CO)C(O)C(O)C2O)OC=C(C(=O)OC)C1CC1CC(=O)CC(CC(=O)CCc2ccc(O)cc2)O1 (centres undefined),1.03,inactive
O=C(N/N=C/c1cccc2cccnc12)[C@H]1C[C@@H]1c1ccccc1,0.97,inactive
COCCn1c(SCC(=O)c2[nH]c(C)c(C(C)=O)c2C)nc2ccccc2c1=O,0.86,inactive
CC#CC[N+](C)(C)CCCCCC,1.26,inactive
O=C(NCc1ccccc1)C1=C[C@@H](c2ccccc2)C[C@@H](OCCCCO)O1,0.94,inactive
O=C(COc1ccc([N+](=O)[O-])cc1Cl)Nn1cnnc1,0.85,inactive
COc1ccc(/C=C/C(=O)Nc2ccc(C)cc2)cc1S(=O)(=O)N1CCOCC1,0.88,inactive
CC1(C)S[C@@H]2[C@H](NC(=O)COc3ccccc3)C(=O)N2C1C(=O)OCc1ccccc1 (some centres undefined),0.86,inactive
NC(=O)c1nnsc1-c1ccc(-c2snnc2C(N)=O)cc1,0.97,inactive
O=[N+]([O-])C(=c1ccc2c(c1)N1C3=C(CCCC3)CC3CCCCC31N=2)[N+](=O)[O-] (centres undefined),1.07,inactive
Cc1ccc(-c2nc(SCC(=O)Nc3ccccc3OC(F)F)c3c(C)c(C(=O)O)sc3n2)cc1,0.92,inactive
